Results as given in ChEMBL document CHEMBL3988442, “University of Dundee, Small-Polar-MMV Screening Library” (2021).
For some of these results: Measured potencies and affinities stand elsewhere.

Assays:
Parameters in all cases: scale not given: direction of the effect not stated beside the values
[1] = target: Protein translocase subunit SecA (Escherichia coli (strain K12)) (UniProt P10408); assay: Assay to Identify E. coli SecA ATPase Inhibitors; format: functional; conditions: 30 µM
[2] = target: T1, Ubiquitin-activating enzyme e1, putative (Leishmania donovani (strain BPK282A1)) (UniProt E9BSI1); assay: Leishmania donovani Ubiquitin Activating Enzyme (LdE1); format: functional; conditions: 30 µM
T1 sequence (whole entry): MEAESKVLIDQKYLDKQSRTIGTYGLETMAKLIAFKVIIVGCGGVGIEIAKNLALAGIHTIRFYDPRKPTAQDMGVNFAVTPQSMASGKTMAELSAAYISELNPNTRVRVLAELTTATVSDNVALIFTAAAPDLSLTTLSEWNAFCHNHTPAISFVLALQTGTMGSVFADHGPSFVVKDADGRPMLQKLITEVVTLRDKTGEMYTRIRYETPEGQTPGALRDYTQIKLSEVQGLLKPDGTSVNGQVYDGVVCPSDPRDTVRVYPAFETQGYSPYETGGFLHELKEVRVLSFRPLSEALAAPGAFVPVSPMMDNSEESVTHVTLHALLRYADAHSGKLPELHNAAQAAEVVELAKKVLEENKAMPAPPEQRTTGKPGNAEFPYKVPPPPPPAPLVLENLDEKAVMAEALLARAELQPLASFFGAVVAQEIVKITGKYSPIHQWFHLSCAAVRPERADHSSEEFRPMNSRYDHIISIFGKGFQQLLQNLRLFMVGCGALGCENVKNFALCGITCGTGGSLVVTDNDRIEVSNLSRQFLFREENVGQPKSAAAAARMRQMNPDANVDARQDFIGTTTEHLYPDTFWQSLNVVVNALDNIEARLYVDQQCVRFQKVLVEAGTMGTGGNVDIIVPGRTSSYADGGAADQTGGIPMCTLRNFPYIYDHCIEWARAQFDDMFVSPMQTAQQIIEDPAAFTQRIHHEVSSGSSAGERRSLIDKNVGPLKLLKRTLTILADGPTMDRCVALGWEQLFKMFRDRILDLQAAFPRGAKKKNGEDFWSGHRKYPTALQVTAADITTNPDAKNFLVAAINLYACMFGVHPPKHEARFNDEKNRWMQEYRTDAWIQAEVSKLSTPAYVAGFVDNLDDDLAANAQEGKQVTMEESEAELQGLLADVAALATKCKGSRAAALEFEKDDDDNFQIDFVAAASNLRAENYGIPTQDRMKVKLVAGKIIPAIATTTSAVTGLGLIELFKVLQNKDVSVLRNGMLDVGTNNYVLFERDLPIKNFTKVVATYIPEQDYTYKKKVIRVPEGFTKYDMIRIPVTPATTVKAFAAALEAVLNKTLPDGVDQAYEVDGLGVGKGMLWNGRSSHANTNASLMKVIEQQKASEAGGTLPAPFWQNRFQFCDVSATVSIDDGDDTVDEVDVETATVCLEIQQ

[3] = target: AMP-activated protein kinase, AMPK (Homo sapiens) (UniProt P54646+O43741+P54619+Q9UGJ0+Q9Y478+Q13131+Q9UGI9); assay: AMP-dependent Kinase enzyme assay. An in vitro enzyme assay that detects ADP turnover that is directly proportional to AMPK activity. This uses naive AMPK that is activated during the assay with MK-8722; format: functional; conditions: 30 µM
[4] = target: Sialic acid-binding Ig-like lectin 9 (Homo sapiens) (UniProt Q9Y336); assay: Hs-Siglec9 ALPHAscreen SOP 20170721; conditions: 10 µM
Sequence of Sialic acid-binding Ig-like lectin 9 (Homo sapiens) (Q9Y336 whole entry): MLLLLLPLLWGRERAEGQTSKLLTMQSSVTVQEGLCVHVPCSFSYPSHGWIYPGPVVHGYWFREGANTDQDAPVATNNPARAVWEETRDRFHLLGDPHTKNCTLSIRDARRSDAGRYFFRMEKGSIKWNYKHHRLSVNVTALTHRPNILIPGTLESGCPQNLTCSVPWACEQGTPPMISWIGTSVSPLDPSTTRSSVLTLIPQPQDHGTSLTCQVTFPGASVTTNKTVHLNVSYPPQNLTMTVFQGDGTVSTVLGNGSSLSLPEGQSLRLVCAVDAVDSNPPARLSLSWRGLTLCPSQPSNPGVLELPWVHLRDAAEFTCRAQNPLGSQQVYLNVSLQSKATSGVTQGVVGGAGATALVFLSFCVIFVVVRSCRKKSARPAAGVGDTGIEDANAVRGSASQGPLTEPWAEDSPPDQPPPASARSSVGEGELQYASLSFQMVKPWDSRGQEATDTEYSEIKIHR

Trypanosoma cruzi = assay: Trypanosoma cruzi phosphomannomutase and mannose-1-phosphate guanylyltransferase assay; format: functional; conditions: 10 µM
[5] = target: T2, Arginase-2, mitochondrial (Homo sapiens) (UniProt P78540); assay: in vitro enzyme assay to detect the production of urea directly proportional to the activity of Arginase II; format: functional; conditions: 33.3 µM; also: in the data most compounds retested in dose-response had high values
T2 sequence (whole entry): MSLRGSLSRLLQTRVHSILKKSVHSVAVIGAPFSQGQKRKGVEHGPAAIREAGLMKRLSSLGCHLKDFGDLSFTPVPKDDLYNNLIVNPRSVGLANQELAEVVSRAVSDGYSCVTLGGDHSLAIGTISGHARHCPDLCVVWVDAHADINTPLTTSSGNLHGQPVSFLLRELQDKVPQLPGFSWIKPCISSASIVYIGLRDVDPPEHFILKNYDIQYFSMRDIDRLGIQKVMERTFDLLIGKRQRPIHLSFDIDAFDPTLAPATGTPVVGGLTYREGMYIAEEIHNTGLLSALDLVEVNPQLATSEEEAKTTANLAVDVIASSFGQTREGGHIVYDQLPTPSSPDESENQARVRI

[6] = target: T3, Proteasome subunit beta (Trypanosoma cruzi) (UniProt O96673); assay: Trypanosoma cruzi proteasome chymotrypsin-like activity (TcProtChymo) assay.; also: in the data most compounds retested in dose-response had high values; format: functional; conditions: 9.37 µM
T3 sequence (whole entry): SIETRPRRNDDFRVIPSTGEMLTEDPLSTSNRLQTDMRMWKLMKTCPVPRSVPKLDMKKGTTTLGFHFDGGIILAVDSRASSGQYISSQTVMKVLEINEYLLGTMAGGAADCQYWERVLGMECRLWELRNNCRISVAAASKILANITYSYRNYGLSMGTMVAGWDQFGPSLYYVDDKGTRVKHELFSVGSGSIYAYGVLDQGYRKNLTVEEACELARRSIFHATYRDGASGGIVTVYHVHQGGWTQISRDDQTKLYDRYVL

Homo sapiens = species: Homo sapiens; assay: To identify inhibition of the IFN signalling (Jak-Stat) pathway via expression of an eGFP reporter gene under the control of an IFN-stimulated response element (ISRE) containing MxA promoter.; format: functional; conditions: 30 µM
[7] = target: T4, Tyrosyl-tRNA synthetase, putative (Trypanosoma cruzi (strain CL Brener)) (UniProt Q4DSP6); assay: Trypanosoma cruzi tyrosyl tRNA synthetase (TcYRS) _High Tyrosine SOP; format: functional; conditions: 30 µM; also: in the data most compounds retested in dose-response had high values
T4 sequence (whole entry): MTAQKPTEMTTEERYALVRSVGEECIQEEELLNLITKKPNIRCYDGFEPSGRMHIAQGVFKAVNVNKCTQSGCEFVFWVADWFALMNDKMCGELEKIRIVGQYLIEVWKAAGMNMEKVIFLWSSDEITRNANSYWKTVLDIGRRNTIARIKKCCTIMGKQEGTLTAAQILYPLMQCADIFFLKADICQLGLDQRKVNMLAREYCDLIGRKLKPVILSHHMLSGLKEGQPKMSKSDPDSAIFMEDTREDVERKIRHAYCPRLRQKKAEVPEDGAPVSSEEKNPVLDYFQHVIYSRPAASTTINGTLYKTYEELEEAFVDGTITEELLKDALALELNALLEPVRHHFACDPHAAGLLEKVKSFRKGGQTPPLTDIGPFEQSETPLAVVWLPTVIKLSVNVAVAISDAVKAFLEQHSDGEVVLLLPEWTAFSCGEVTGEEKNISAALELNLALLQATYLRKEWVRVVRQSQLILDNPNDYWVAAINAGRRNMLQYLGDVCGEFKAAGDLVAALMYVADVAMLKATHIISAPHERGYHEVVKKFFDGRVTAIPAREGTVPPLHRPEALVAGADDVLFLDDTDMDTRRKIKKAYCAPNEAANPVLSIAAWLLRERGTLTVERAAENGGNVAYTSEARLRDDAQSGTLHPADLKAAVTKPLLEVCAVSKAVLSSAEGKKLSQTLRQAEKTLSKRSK

[8] = target: T4, Tyrosyl-tRNA synthetase, putative (Trypanosoma cruzi (strain CL Brener)); assay: Trypanosoma cruzi tyrosyl tRNA synthetase (TcYRS) SOP; format: functional; conditions: 30 µM
[9] = target: Chromo domain-containing protein 1 (Saccharomyces cerevisiae (strain ATCC 204508 / S288c) (Baker's yeast)) (UniProt P32657); assay: ScCHD-1 Enzyme Inhibition Assay; format: functional; conditions: 30 µM; also: in the data most compounds retested in dose-response had high values
Sequence of Chromo domain-containing protein 1 (Saccharomyces cerevisiae (strain ATCC 204508 / S288c) (Baker's yeast)) (P32657 whole entry, the tested form may be a part): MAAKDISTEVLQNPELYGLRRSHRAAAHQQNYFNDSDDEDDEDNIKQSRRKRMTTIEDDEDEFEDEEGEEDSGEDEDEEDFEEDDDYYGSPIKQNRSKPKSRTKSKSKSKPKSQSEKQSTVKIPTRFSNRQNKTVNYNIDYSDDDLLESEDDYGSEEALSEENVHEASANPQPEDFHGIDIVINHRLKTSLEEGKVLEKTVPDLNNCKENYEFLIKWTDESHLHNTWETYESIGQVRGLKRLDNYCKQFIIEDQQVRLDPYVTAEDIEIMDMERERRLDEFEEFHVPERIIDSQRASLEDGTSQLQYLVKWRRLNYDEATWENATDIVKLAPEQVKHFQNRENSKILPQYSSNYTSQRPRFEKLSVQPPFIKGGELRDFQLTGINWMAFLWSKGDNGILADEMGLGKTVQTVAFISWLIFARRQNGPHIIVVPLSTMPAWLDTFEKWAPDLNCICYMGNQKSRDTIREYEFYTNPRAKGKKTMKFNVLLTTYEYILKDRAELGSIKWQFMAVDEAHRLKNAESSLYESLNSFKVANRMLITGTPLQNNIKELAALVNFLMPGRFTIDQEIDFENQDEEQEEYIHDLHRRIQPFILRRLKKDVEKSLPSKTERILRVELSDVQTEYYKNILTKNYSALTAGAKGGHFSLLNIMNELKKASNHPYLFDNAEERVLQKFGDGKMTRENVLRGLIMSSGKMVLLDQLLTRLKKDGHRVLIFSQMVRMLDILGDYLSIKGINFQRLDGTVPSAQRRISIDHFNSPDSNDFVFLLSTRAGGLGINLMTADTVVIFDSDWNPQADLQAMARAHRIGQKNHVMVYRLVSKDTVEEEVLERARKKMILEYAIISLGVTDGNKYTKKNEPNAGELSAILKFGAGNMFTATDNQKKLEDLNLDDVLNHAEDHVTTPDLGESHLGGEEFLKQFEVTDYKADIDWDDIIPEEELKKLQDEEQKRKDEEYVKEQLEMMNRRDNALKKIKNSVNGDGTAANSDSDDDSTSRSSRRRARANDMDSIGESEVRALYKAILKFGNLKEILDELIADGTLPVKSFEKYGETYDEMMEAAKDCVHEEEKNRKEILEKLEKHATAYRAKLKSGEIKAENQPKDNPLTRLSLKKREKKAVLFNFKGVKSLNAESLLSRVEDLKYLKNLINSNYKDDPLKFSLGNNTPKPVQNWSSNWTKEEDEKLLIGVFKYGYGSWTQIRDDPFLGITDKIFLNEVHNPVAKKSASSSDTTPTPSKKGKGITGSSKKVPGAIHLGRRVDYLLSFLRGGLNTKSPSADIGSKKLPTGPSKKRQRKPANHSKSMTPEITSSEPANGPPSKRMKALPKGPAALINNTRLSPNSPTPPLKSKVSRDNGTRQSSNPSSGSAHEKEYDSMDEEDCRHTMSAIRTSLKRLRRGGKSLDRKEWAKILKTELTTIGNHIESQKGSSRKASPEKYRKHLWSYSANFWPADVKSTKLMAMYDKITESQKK

Sequence of Protein translocase subunit SecA (Escherichia coli (strain K12)) (P10408 whole entry): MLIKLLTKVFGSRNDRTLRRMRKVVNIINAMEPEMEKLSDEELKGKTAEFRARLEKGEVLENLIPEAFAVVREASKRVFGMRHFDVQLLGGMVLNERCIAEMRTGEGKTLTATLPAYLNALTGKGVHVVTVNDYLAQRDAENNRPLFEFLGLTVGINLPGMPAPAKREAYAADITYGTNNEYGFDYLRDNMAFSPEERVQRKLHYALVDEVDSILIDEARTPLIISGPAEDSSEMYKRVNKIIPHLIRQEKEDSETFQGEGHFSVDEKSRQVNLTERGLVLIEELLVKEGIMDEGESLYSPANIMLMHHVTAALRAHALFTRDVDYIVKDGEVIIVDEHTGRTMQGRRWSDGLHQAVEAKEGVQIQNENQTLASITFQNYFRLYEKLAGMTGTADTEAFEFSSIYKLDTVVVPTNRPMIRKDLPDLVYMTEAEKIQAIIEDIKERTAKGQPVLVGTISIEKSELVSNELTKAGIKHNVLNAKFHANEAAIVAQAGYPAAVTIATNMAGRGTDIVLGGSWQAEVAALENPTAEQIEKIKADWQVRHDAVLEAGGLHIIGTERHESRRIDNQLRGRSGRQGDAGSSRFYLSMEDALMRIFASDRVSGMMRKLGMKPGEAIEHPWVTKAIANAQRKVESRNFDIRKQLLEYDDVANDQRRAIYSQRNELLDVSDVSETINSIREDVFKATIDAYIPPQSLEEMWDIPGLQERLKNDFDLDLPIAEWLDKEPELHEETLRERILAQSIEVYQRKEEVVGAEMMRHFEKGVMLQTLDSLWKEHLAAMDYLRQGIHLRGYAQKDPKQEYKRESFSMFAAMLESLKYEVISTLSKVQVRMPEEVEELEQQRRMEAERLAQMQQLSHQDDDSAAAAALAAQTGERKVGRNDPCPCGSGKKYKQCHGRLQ

Row | Compound | Percent Effect [1] [%] | Percent Effect [2] [%] | Percent Effect [3] [%] | Percent Effect [4] [%] | Percent Effect (Trypanosoma cruzi) [%] | Percent Effect [5] [%] | Percent Effect [6] [%] | Percent Effect (Homo sapiens) [%] | Percent Effect [7] [%] | Percent Effect [8] [%] | Percent Effect [9] [%]
1 | CS(=O)(=O)NC[C@]12COC[C@H]1CN(CC1CCCC1)C2 | -4.19 | 5.41 | 8.19 | -4.23 | -4.79 | 1.59 | 20.1 | 0.262 | 2.16 | 7.69 | 0.895
2 | N#Cc1ccccc1N1CCCN(C(=O)CCn2cccn2)CC1 | -6.4 | 15.2 | 5.53 | 0.749 | 5.19 | -0.76 | 6.8 | 3.94 | 5.42 | 16.5 | -6.74
3 | Cc1nc(C(=O)N2CCC(Nc3cccnn3)CC2)cs1 | -9.75 | 7.79 | -12.2 | -10.3 | 9.11 | -5.68 | 12.7 | -1.06 | 1.91 | 18.8 | -20.4
4 | c1sc(C2CCCC2)nc1CN1CCn2c(nnc2C2CC2)C1 | -6.12 | 5.41 | 0.718 | -3.09 | -2.14 | -0.554 | 10.4 | 37.1 | 10.9 | 15.8 | -4.21
5 | O=S(=O)(Cc1ccccc1F)NCCN1CCOCC1 | -4.08 | 8 | -0.989 | -5.08 | -3.02 | -1.04 | 12.6 | -12.7 | -1.64 | 6.17 | -1.76
6 | N#CC1(C(=O)N2CCN(c3nccs3)CC2)CCCCC1 | -1.57 | 13.2 | 7.71 | 8.98 | -2.26 | 2.68 | 11 | -3.2 | 7.35 | 17.1 | -6.21
7 | CN1CC(=O)N(c2cccc(F)c2)CC12CCNC2 (stereo unspecified) | -5.9 | 0 | 3.44 | -2.82 | -3.03 | -4.78 | 10.7 | 12.5 | -1.08 | 5.13 | 1.85
8 | CN(C)C(=O)N1CCC2(CCCN(Cc3cnn(C)c3)C2)C1 (stereo unspecified) | -3.04 | 0 | 12 | 1.42 | -2.83 | 0.955 | 19 | -3.73 | 1.08 | 5.13 | -0.435
9 | COc1cccc(CC2CN(C3CCN(C(C)=O)CC3)CCO2)c1 (stereo unspecified) | -1.38 | -7.79 | 2.17 | 2.19 | -1.87 | -2.76 | -0.499 | -4.71 | 2.15 | 3.7 | 1.6
10 | CN1CCC(NC(=O)NCc2csc(Br)c2)CC1 | -2.29 | 13.5 | 4.89 | 6.05 | 3.25 | -3.88 | 10.4 | 2.14 | 9.9 | 18.3 | -4.58
11 | CCn1c(C)nnc1CN(C)C1CCN(CCn2cccn2)C1 (stereo unspecified) | -1.14 | 15.6 | 0.0585 | -11.5 | -0.686 | -1.05 | 17.9 | 20.6 | 14.3 | 23.5 | -17.4
